Measured values from the supplement of paper PMC5662767.

Tested on: Drosophila S2 cl14 SmoIP sensor cells
Test: normalized SmoIP GFP fluorescence (untreated unstimulated = 0%, untreated Hh-stimulated = 100%); higher = more Smo activation sensor fluorescence
Conditions: compound concentration: 2 uM, 24 h
[1] = stimulation: Hh conditioned medium (+Hh)
[2] = stimulation: mock conditioned medium (-Hh)
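Note: flow cytometry read-out as median GFP intensity of gated cells, compounds added 30 min before Hh-conditioned or mock medium, mock-treated cells serving as unstimulated baseline.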

Cc1c(CN2CCN(C(=O)[C@H](C)O)CC2)sc2c(N3CCOCC3)nc(-c3cnc(N)nc3)nc12
normalized SmoIP GFP fluorescence [1]: 69.8% | normalized SmoIP GFP fluorescence [2]: -4.35%

C[C@@H]1CCN(C(=O)CC#N)C[C@@H]1N(C)c1ncnc2[nH]ccc12
normalized SmoIP GFP fluorescence [1]: 105% | normalized SmoIP GFP fluorescence [2]: -0.889%

CCOC(=O)c1ccc(N2NC(=O)C(=Cc3ccc([N+](=O)[O-])o3)C2=O)cc1
normalized SmoIP GFP fluorescence [1]: 119% | normalized SmoIP GFP fluorescence [2]: 8.94%

COC(=O)C1=C(C)NC(C)=C(C(=O)OC(C)C)C1c1cccc2nonc12 (stereo not drawn) [Isradipine(Dynacirc)]
normalized SmoIP GFP fluorescence [1]: 112% | normalized SmoIP GFP fluorescence [2]: 3.72%
